Records with an inconclusive call do not appear. Entries that show only a call come without a potency. Activity calls are given as the source filed them. Calls come from the whole dose curve; as a rule, active = well fitted inhibition curve with a large enough effect; inconclusive = small, poorly fitted or top-dose-only effect; inactive = flat fitted curve, though single readings scatter.
Biological target: Calcium and integrin-binding protein 1 (Homo sapiens) (UniProt Q99828)
Assay: Primary qHTS for Identification of Calcium Integrin Binding Protein 1 (CIB1) Competitor (AID 1508620);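 note: GST tagged CIB1 binding a fluorescein labelled alphaIIb integrin peptide tracer; top concentration of the series differs between compounds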
Conditions: CIB1-GST / FITC-alphaIIb peptide fluorescence polarization; series mostly up to 57.7 µM
How it was run: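 Fluorescence polarization competition: CIB1-GST (1 uM final) preincubated with compound 15 min at room temperature, then FITC-labeled alphaIIb peptide (100 nM final) added for another 15 min. Polarization read at Ex 480/Em 540.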

Chain of Calcium and integrin-binding protein 1 (Homo sapiens) (Q99828 whole entry, looked up): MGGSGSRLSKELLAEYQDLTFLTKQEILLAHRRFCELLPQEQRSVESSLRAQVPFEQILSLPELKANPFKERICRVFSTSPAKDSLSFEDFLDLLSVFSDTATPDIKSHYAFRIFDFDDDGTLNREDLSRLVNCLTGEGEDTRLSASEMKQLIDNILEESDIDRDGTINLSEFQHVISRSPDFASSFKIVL

Compound | Potency
CC(C)C1(O[C@@H]2O[C@H](CO)[C@@H](O)[C@H](O)[C@H]2O)CC=C(CO)CC1 (some centres not stated) | inactive
NC(=O)c1ccc(OCC2NC(=O)C3CCCN3C2=O)cc1 (configuration not stated) | inactive
COc1ccc([C@H]2Cc3cccc(O)c3C(=O)O2)cc1 | inactive
C/C=C/C1=CC2=C(CO1)C(=O)[C@](C)(O)[C@H](OC(=O)c1c(O)cc(OC)c(O)c1C)C2 | inactive
C=C[C@@]1(C)CC(=O)C2[C@](C)(O1)[C@@H](OC(C)=O)[C@@H](O)[C@H]1C(C)(C)CCC[C@]21C (some centres not stated) | inactive
CC(C)Nc1cc(-c2c[nH]c(C(=O)N[C@H](CO)c3cccc(Cl)c3)c2)c(Cl)cn1 | inactive
CC(C)c1ccc(CC(=O)N2CCC[C@@H](c3cccc(OC(C)(C)C(=O)O)c3)C2)cc1 | inactive
COc1cc(C)c(C(=O)O[C@H]2[C@@H](O)[C@H](n3ccc(=O)[nH]c3=O)O[C@@H]2CO)c(OC)c1 | inactive
CC1CCCC2OC2C(=O)c2c(O)cc(O)cc2CC(=O)O1 (configuration not stated) | inactive
CC(O)C(O)/C=C/C=C/C(=O)O[C@@H]1C=C2COC(=O)[C@]2(O)[C@@]2(C)CCCC(C)(C)C12 (some centres not stated) | inactive
CC(C)=CC/C=C(/C)[C@H]1CC[C@]2(C)[C@@H]1[C@H](O)CC1[C@@]3(C)CC[C@H](O)C(C)(C)[C@@H]3[C@@H](O[C@@H]3O[C@H](CO)[C@@H](O)[C@H](O)[C@H]3O[C@@H]3O[C@@H](C)[C@H](O)[C@@H](O)[C@H]3O)C[C@]12C (some centres not stated) | inactive
CC(C)CC(=O)OC[C@H]1O[C@@](COC(=O)CC(C)C)(O[C@H]2O[C@H](CO)[C@@H](O)[C@H](O)[C@H]2O)[C@@H](OC(=O)CC(C)C)[C@@H]1OC(=O)CC(C)C | inactive
